This passage reports binding signal results from paper PMC8384837, “Expanding the binding specificity for RNA recognition by a PUF domain”.

The target of this experiment is PUM1 PUF domain R5-DRT (Homo sapiens, UniProt Q14671 828-1176, C1007D;Q1011T). Nature of the experiment: yeast three-hybrid, YBZ-1, SC-Leu-His + 0.5 mM 3-AT, 4 days. The conditions noted are these: tags: N-Gal4 AD-HA kept; label: inside an RPR1-promoter hybrid RNA with tandem MS2 sites; ssRNA. In short, it runs like this: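 The interaction score is the logarithmic change in variant frequency from input to selection. It uses log2, with a pseudocount of 1 for absent variants, and frequencies came from PCR-amplified, Illumina-sequenced repeat regions. The libraries were Pumilio-1 PUF domains randomized at the three base-contacting residues per repeat, co-expressed with matching RNA elements in strain YBZ-1 (LexA–MS2 coat fusion, HIS3 reporter). Plating lasted four days on SC-Leu (input) or SC-Leu-His + 0.5 mM 3-AT (selection).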
For “GGCUAGAACUAGUGGAUCCCCCGGCGCCCGGCGGCUCGAGCCCGGGUAAGUGUAAAUAGUCUGCAUGCCGCCGGGCGCCAUGCCUGCAGGUCGACUCUAGAAAACAUG”, the binding signal is 2.42 log2 enrichment (interaction score). Turning to “GGCUAGAACUAGUGGAUCCCCCGGCGCCCGGCGGCUCGAGCCCGGGUAAGUGUCAAUAGUCUGCAUGCCGCCGGGCGCCAUGCCUGCAGGUCGACUCUAGAAAACAUG”, the binding signal was 1.84 log2 enrichment (interaction score). Take “GGCUAGAACUAGUGGAUCCCCCGGCGCCCGGCGGCUCGAGCCCGGGUAAGUGUGAAUAGUCUGCAUGCCGCCGGGCGCCAUGCCUGCAGGUCGACUCUAGAAAACAUG”: the binding signal was 2.11 log2 enrichment (interaction score).
